# Data taken from PubChem BioAssay (NCI).
# Compounds without any hit were thinned out: in the full panel of roughly 83,000, 20% have a hit.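 Testing used 96-well plates and a 48-hour single-concentration exposure. Example: -40 means 40% of the starting cells died.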 The source made the active and inactive calls. Rule for the calls: active = growth percent below 10; inactive = the rest.
# Test system: MDA-MB-468 breast
# Assay: NCI-60 one-dose screen, 48 h (100 = growth as untreated, 0 = no growth, -100 = all killed)
# Settings: 10 µM unless noted
row,SMILES,growth
1,CC(=O)OC[C@]1(C)C=C2C(=O)[C@](C)(O)C3(CC3)C(C)=C2[C@H]1OC(=O)N(C)CCN(C)C(=O)OC(C)(C)C,-62.5% (active)
2,O=C1NC(=O)C(=Cc2ccc(OCCCCC3CCCCC3)c(Cl)c2)C(=O)N1,101% (inactive)
3,C=CC1=C[C@@H]2[C@@H]3O[C@]4(CC[C@H](O4)[C@@H](C)C[C@@H](O)C3=O)C[C@H](O)C3=NCC[C@@]32CC1,-56% (active)
4,Cc1ccc(C(=O)O[C@H](C(=O)O)[C@H](OC(=O)c2ccc(C)cc2)C(=O)O)cc1,103% (inactive)
5,CC(=O)[O][Hg][c]1ccccc1,-83.8% (active)
6,O=C(c1cccs1)C1NO[N+]([O-])=C1c1cccs1 (configuration not stated),-47.7% (active)
7,O=[P+](O)c1cccnc1,99.1% (inactive)
